# Screens as filed in PubChem.
# Compounds with a hit are over-represented: about 8.8% of the library has one in this group of screens.
# HT1080 IDH1KD tx: kills HT-1080 cells with IDH1 knockdown. Potency, µM (series often up to 46.1 µM), without a hit: top-dose activity, negative = toxicity, usual class: cytotoxic. 360,000 tested, 2% active. HT-1080 IDH1 knockdown viability, ATP luminescence, 48 h. AID 686971;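 further: potency means the concentration at half of the fitted maximal effect; 0% = DMSO wells and -100% = cell-free medium wells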
#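 Cytotoxicity counter-line: IDH1KD HT-1080, 48 h, CellTiter-Glo. Curves classed by r2, magnitude and activity.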
# IL-1B inflam inh: inhibitors of inflammasome signaling (IL-1 beta secretion) | 360,000 tested, 4.7% active | AID 743279 | THP-1 LPS/ATP IL-1B secretion, AlphaLISA, 16 h; active compounds read low | activity change, % at 57.5 µM; in the data active means activity change below about -50%; inconclusive means mostly about -30% to -49%
#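 THP-1 cells pretreated 1 hr with compounds (up to 57.5 uM final), then stimulated with LPS (250 ng/mL final) plus ATP (1.25 mM final); secreted IL-1B measured by AlphaLISA after 16 hr, decreased signal indicating inhibition.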
# KB-V1 cytotox: kills drug-selected multidrug resistant KB-V1 cells; KB-V1 MDR cells viability, CellTiter-Glo, 72 h; Potency, µM (titrated, usually from 46.1 µM), actives largely listed as cytotoxic; 400,000 tested, 3.4% active; further: potency means the concentration at half of the fitted maximal effect; nearly all actives have a fitted effect of over 60% in size
#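 Drug-selected KB-V1 cells, grown in DMEM lacking phenol red with 10% FBS, receive compound titrations; after three days at 37 degrees C, surviving cell ATP is quantified by CellTiter-Glo luminescence and responses normalized and curve-fitted.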
# HT1080NT lethal: kills 2HG-producing HT-1080-NT fibrosarcoma cells; Potency, µM (doses to about 46.1 µM), inactives show top-dose activity, negative = less viability, most hits filed as cytotoxic; 360,000 tested, 1.6% active; AID 686970; HT-1080-NT fibrosarcoma viability, CellTiter-Glo ATP luminescence, 48 h;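 further: NT is the 2HG producing partner of a matched IDH1 knockdown line; potency means the concentration at half of the fitted maximal effect; 0% = DMSO-treated cells and -100% = media-only wells without cells; nearly all actives have a fitted effect of over 55% in size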
#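 HT-1080-NT fibrosarcoma cells (2HG-overproducing), 750 cells/well in RPMI with 5% FBS, dosed after 2 h and incubated 48 h at 37C. CellTiter-Glo luminescence normalized to DMSO and no-cell wells; concentration-response curves fitted and classed.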
# KB-3-1 cytotox: KB-3-1 parental cell cytotoxicity. KB-3-1 viability, CellTiter-Glo ATP luminescence, 72 h. 400,000 tested, 1.4% active. Potency, µM (highest dose often 46.1 µM), actives largely listed as cytotoxic; further: potency means the concentration at half of the fitted maximal effect; nearly all actives have a fitted effect of over 60% in size
#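 Parental KB-3-1 adenocarcinoma cells in phenol-red-free DMEM with 10% FBS were pin-treated with compounds at several concentrations, incubated 72 h at 37 °C, and viability read by CellTiter-Glo luminescence; concentration-effect curves were fitted after normalization.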
# * = called active by the depositor; i = inactive; ? = inconclusive; nt = no result given. Unless noted, the call rests on the fitted dose curve; in most records, active means well fitted curve in the direction sought with a large enough effect; inconclusive means small, poorly fitted or top-dose-only effect, or another doubt; inactive means no such curve, though single readings can be large; an effect the other way counts as inactive or inconclusive. Unless noted, on the % scale 0 is the no-effect control and ±100 the full control effect.
SMILES,HT1080 IDH1KD tx,IL-1B inflam inh,KB-V1 cytotox,HT1080NT lethal,KB-3-1 cytotox
O=C(CCc1nc2ccccc2c(=O)[nH]1)Nc1ccc(F)cc1,3%,0,i,5%,i
CCOc1ccc2nc(NC(=O)c3ccccn3)sc2c1,16µM*,-98*,?,?,?
N#Cc1ccc(-c2ccc(OCC(=O)Nc3cccnc3)cc2)cc1,?,-52*,nt,?,nt
Cc1c(C(=O)OCC(C)C)[nH]c2c1C(=O)CC(c1ccco1)C2 (configuration not stated),1.2µM*,55,?,1.5µM*,i
CC(=O)c1c(C)nn(CC(O)Cn2c3c(c4cc(C)ccc42)CCCC3=O)c1C (configuration not stated),-4%,-62*,i,-3%,i
O=C(c1ccc(Cl)c(S(=O)(=O)N2CCCC2)c1)N1CCN(c2ccc(F)cc2)CC1,-3%,-24,5.8µM*,-19%,?
CC(=O)Oc1ccccc1N(C(C)=O)S(=O)(=O)c1ccc2ccccc2c1,3%,2,i,2%,i
CC(C)c1ccc(CNC(=O)CCc2ccccc2)cc1,1%,19,i,-5%,i
CCn1cc([N+](=O)[O-])c(C(=O)N2N=C(c3ccc4ccccc4c3)CC2c2cc(Br)ccc2O)n1 (configuration not stated),?,?,?,21µM*,?
COC(=O)[C@@]12C[C@@H](CC(=O)NCc3cccs3)C(=O)N(Cc3ccccc3)C1=CCC(C)(C)C2,-2%,0,?,-25%,i
O=C(Nc1ccccc1C(=O)NC1CCCC1)NC1CCCC1,0%,-5,i,1%,i
COc1ccc(/C=C/C(=O)C2(O)CCCCC2)cc1OC,?,-91*,?,?,?
Cc1ccc([C@H]2C[C@@H](O)[C@H](n3cc(C4CC4)nn3)CN2C(=O)c2cccs2)cc1,0%,-2,?,-5%,i
COc1ccc2nc(SCC(=O)N3CCNC3=O)[nH]c2c1,-4%,3,i,-4%,i
COc1ccc(CC(N)c2csc(Nc3ccc(C(C)=O)cc3)n2)cc1 (configuration not stated),?,-14,i,?,i
CC(C)NC(=O)C1(C#N)C=C1c1ccccc1 (configuration not stated),?,-84*,?,16µM*,8.2µM*
O=C(NCc1ccccc1)c1cc(C2CCCCN2C(=O)c2ccc3c(c2)CCO3)on1 (configuration not stated),1%,-9,i,3%,i
CC(C)(C)c1cc(CN2CCCC(O)C2)c(O)c(C(C)(C)C)c1 (configuration not stated),?,-27,16µM*,?,?
O=[N+]([O-])c1cncc([N+](=O)[O-])c1Nc1cccc(O)c1,-16%,-18,23µM*,-22%,?
Cc1ccnc(NC(=S)N2CCN(C)CC2)c1,nt,nt,i,nt,i
O=C(Nc1cccnc1Cl)c1cc2ccccc2o1,12%,21,i,2%,i
CCOC(=O)Cc1csc(NC(=O)CCCCCN2C(=O)c3ccccc3C2=O)n1,6%,-56*,?,5%,i
O=S1(=O)Nc2c(ccc3cccnc23)-c2ccccc21,0.32µM*,-100*,?,0.56µM*,18µM*
CCCCCCCOC(=O)C[N+](C)(C)CCOC1CC2CCC1(C)C2(C)C (configuration not stated),18µM*,-100*,i,8.2µM*,21µM*
Cn1c(=O)c2c(nc(NCCO)n2CCc2ccccc2)n(C)c1=O,4%,-5,i,-27%,21µM*
SMILES,HT1080 IDH1KD tx,IL-1B inflam inh,KB-V1 cytotox,HT1080NT lethal,KB-3-1 cytotox
CCN(CC)CCCNC(=O)Cn1nc(C)n2c(cc3sccc32)c1=O,nt,nt,i,nt,i
Cc1nn(C)c(Oc2cccc(Cl)c2)c1C(=O)Nc1ccc(F)cc1,-20%,-7,15µM*,-11%,i
CCOC(=O)Nc1nc(-c2ccccc2)c(C(=O)c2ccccc2)s1,0.58µM*,46,1.2µM*,0.58µM*,0.82µM*
COc1ccc(C=CC(=O)C=CC=Cc2ccccc2)cc1,?,-52*,i,3%,?
O=C(NC1CC1)C1=C[C@@H](c2c[nH]c3ccccc23)C[C@@H](OCCCCO)O1,4%,8,i,0%,i
CCOc1cc(-c2ccc3c(c2)OCO3)cc(=[O+]CC)c2c(C)oc(C)c12,nt,nt,i,nt,i
Cc1nc2ccccc2c(=O)n1/N=C/c1ccc(O)cc1O,?,75,i,-21%,i
COc1ccc(/C=C2\SC(=O)N(CCC(=O)Nc3ccccc3)C2=O)cc1OC,?,11,i,?,i
O=C(c1cc(-c2ccncc2)nc2ccccc12)N1CCN(c2ccccn2)CC1,5.6µM*,8,?,7.9µM*,13µM*
CC1CN(c2nc3c(c(=O)[nH]c(=O)n3C)n2Cc2ccccc2F)CC(C)O1 (configuration not stated),-1%,22,18µM*,5%,i
Cc1ccc(CNC(=O)CCCc2nnc3n(C)c(=O)c4sccc4n23)cc1,nt,nt,i,nt,i
COc1ccc(CC2=CC(=O)c3ccccc3C2=O)cc1,?,-98*,i,?,i
COc1cccc(N2CCN(C(=O)c3ccc4c(Cl)c5c(nc4c3)CCCC5)CC2)c1,nt,nt,i,nt,i
COc1ccccc1-c1ccnc2c(-c3ccc(Br)cc3)c(C)nn12,nt,nt,i,nt,i
Nc1ccccc1/C=C/c1ccnc2ccccc12,nt,nt,i,nt,?
O=C(CSc1nc(-c2ccccc2)ns1)N1CCOCC1,10%,-12,i,?,i
CC(=O)N1CCN(c2ccc(NC(=O)c3ccc4c(c3)OCCO4)cc2)CC1,-20%,-11,i,0%,i
Cc1ccn2cc(-c3cccc(S(=O)(=O)N4CCCC4)c3)nc2c1,-3%,-61*,?,-7%,i
CC1(C(=O)Nc2cccnc2)Cc2c(-c3ccc4c(c3)OCO4)ccnc2O1 (configuration not stated),-29%,-22,?,-19%,15µM*
CC=Cc1cc(OC)c2c(c1)C(C)C(c1ccc(O)c(OC)c1)O2 (configuration not stated),2%,-65*,i,-1%,i
Cc1cccc(Nc2cc(C)c3c(O)cccc3n2)c1C,?,-101*,i,?,?
